SMN2 splice enh – enhancers of SMN2 splice variant expression. HEK293 SMN2-luciferase splicing reporter, luminescence, 30-36 h. Potency, µM (top dose mostly 46.1 µM), for the others: top-dose activity change, positive = activation, hits mostly activators. 2.8% of 210,000 active. AID 1458; note: % of control where 0% means no effect; nearly all actives have a fitted effect of over 55% in size
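qHTS luciferase splicing reporter: luminescence rises when SMN2 exon 7 is included in transfected HEK293 cells. Compound exposure lasted 30-36 h at 37C, with 4.5 mM final sodium butyrate as control, followed by a ONE-Glo read.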
Rab9 prom act – Rab9 promoter activation. 2.8% of 320,000 active. Huh7 Rab9 promoter-luciferase reporter, luminescence, 24 h. Potency, µM (titrated, usually from 9.22 µM), for inactives: at the top dose activation, negative = inhibition, usual class: activators; note: % of control where 0% means no effect; nearly all actives have a fitted effect of over 60% in size
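Huh7 reporter line, Rab9 promoter upstream of luciferase. Compound exposure 24 h at 37 °C in reduced-serum medium with 10% FBS. Read-out: luminescence.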
Luc counter – counter-screen: inhibitors of Kinase-Glo firefly luciferase; Q27757; Kinase-Glo luciferase, ATP luminescence, 8 min; Potency, µM (series often up to 38.3 µM), for inactives: top-dose activity change, negative = inhibition, usual class: inhibitors; 0.28% of 200,000 active; AID 1379; note: % is set by controls: 0 for no effect and ±100 for the full control effect; nearly all actives have a fitted effect of over 60% in size
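Compounds were added to a substrate mix at pH 7.2 (50 mM imidazole, 10 uM ATP, within the enzyme's linear range), followed by Kinase-Glo detection reagent; luminescence was measured after 8 minutes at ambient temperature.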
FLuc modulator – firefly luciferase modulation, counter-screen for miR-21 project; Potency, µM (series often up to 57.5 µM), inactives show at the top dose activity change, negative = inhibition, usual class: inhibitors; 6.9% of 360,000 active; P08659; purified FLuc, Km substrates, luminescence inhibition;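 note: plate controls were vehicle for no effect and reference inhibitor for full effect; nearly all actives have a fitted effect of over 55% in size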
Target sequence (P08659 whole entry, looked up): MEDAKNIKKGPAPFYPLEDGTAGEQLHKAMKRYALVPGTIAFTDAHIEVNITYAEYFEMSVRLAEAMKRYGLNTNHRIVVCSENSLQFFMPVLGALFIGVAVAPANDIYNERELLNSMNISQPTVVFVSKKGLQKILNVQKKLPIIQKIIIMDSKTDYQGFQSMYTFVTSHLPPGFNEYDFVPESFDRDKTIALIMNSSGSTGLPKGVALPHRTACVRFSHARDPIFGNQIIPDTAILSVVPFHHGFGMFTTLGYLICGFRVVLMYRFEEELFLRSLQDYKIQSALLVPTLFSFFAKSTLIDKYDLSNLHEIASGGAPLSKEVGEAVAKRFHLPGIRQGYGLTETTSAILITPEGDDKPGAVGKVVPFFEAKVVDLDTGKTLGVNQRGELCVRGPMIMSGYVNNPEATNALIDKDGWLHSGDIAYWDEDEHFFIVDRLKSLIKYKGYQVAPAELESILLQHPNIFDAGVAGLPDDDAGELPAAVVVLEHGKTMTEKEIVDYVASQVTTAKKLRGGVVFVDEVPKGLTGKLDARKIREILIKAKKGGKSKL
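Biochemical qHTS of compounds, final roughly 60 µM downward over six points, against 10 nM purified firefly luciferase using Km concentrations of substrates (10 uM D-luciferin, 10 uM ATP) in Tris acetate pH 7.5 buffer; luminescence output.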
NPC1 prom act – activates the NPC1 promoter. Potency, µM (highest dose often 9.22 µM), for the others: at the top dose activation, actives largely listed as activators. Huh7 NPC1 promoter luciferase reporter, 24 h. 2.4% of 320,000 active. AID 485313; note: % of control where 0% means no effect; nearly all actives have a fitted effect of over 60% in size
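Huh7 cells stably carrying NPC1 promoter–luciferase, plated in Opti-MEM with 10% FBS for 2 h, were exposed to compound in DMSO for 24 h at 37 °C; luciferase reagent was added for 10 min and luminescence read.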
ELG1 genotox – genotoxicity induction in ELG1-luciferase HEK293T cells; HEK293T ELG1-luciferase reporter, luminescence, 16 h; Potency, µM (doses to about 46 µM), without a hit: at the top dose activity change, positive = activation, actives largely listed as activators; 1.3% of 330,000 active; AID 504466; note: % of control where 0% means no effect; nearly all actives have a fitted effect of over 60% in size
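ELG1-luciferase HEK293T cells, 2,000/well; compound pinned in; 16 hr, 37 °C, 5% CO2; ONE-Glo, 30 min RT; luminescence on CCD imager.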
Active calls of the source: *; [ ] = remark or other dose. Compounds with a hit are over-represented: about 7.5% of the library has one in this group of screens. Calls come from the whole dose curve; as a rule, active = well fitted curve in the direction sought with a large enough effect; inconclusive = small, poorly fitted or top-dose-only effect, or another doubt; inactive = no such curve, though single readings can be large; an effect the other way counts as inactive or inconclusive. Potency is the fitted concentration of half-maximal effect.

For COC(=O)Nc1nnc(/C=C/c2ccccc2)s1 the results were SMN2 splice enh 20µM*, Rab9 prom act 22.2%, Luc counter -4.6%, FLuc modulator 5.36µM*, NPC1 prom act 18.7% and ELG1 genotox inconclusive.
CCc1nnc(NS(=O)(=O)c2ccc(N=Cc3c(C)[nH]n(-c4ccc(Cl)cc4)c3=O)cc2)s1 was read as SMN2 splice enh -9.4%[1.84 µM], Rab9 prom act 2.5%, Luc counter -7.7%, FLuc modulator -20.0%, NPC1 prom act 1.0% and ELG1 genotox 3.8%.
For Cc1ccc(Cc2nc3ccccc3nc2SCC(=O)N2CCc3ccccc32)cc1 the results were FLuc modulator 0.9%.
Screening Cc1ccc(NC(=O)c2ccc(OC(=O)COc3ccc(Cl)cc3C)cc2)cc1 returned SMN2 splice enh 12.6µM*, Rab9 prom act 3.55µM*, Luc counter -4.3%, FLuc modulator inconclusive, NPC1 prom act 3.98µM* and ELG1 genotox inconclusive.
For CCN(c1ccc(C)cc1)S(=O)(=O)c1nnc(NC(=O)c2cccs2)s1 the results were FLuc modulator 13.5µM*.
O=C(Nc1nc2ccc(F)cc2s1)Oc1ccccc1 was read as Rab9 prom act -1.4%, FLuc modulator -14.5%, NPC1 prom act 1.5% and ELG1 genotox 7.5%.
`O=C(NCc1ccc2c(c1)OCO2)c1nc(Cn2cc(Br)cn2)no1` gave Rab9 prom act -2.8%, FLuc modulator 4.3%, NPC1 prom act -3.0% and ELG1 genotox 0.7%.
Cc1c(C(=O)OCC(=O)c2ccc3c(c2)OCCO3)oc2ccccc12 was read as SMN2 splice enh -11.2%, Rab9 prom act 22.5%, Luc counter -2.0%, FLuc modulator 9.53µM*, NPC1 prom act 12.4% and ELG1 genotox 6.7%.
For COc1cccc(CNC(=O)CCS(=O)(=O)c2ccc3c(c2)oc(=O)n3C)c1 the results were Rab9 prom act -3.8%, FLuc modulator 0.7%, NPC1 prom act 23.1% and ELG1 genotox -0.1%.
For COc1ccc(NC(=S)Nc2ccccc2OC)c(OC)c1 the results were SMN2 splice enh -7.3%, Rab9 prom act 2.0%, Luc counter -1.4%, FLuc modulator -12.3%, NPC1 prom act -6.2% and ELG1 genotox 2.1%.
`COC(=O)c1c(-c2ccc(F)cc2)csc1NC(=O)C1CCCO1` (stereo not given) gave SMN2 splice enh 0.3%, Rab9 prom act 23.0%, Luc counter 0.4%, FLuc modulator 26.9µM*, NPC1 prom act 17.2% and ELG1 genotox 7.3%.
COc1ccc(OC)c(C(=O)c2c(C)oc3cc([N+](=O)[O-])c(O)c([N+](=O)[O-])c23)c1 was read as Rab9 prom act 4.1%, FLuc modulator 21.3µM*, NPC1 prom act 0.7% and ELG1 genotox 3.4%.
`COCC(=O)Nc1cccc(C(F)(F)F)c1` gave SMN2 splice enh 3.55µM*, Rab9 prom act -0.7%, Luc counter -0.5%, FLuc modulator 0.3%, NPC1 prom act -1.8% and ELG1 genotox -0.4%.
Screening CN(C)CC(CN(C)C)c1ccccn1 returned SMN2 splice enh -4.0%[9.22 µM] and Luc counter 1.4%[7.66 µM].
O=C(O)c1ccc(Oc2ccc(S(=O)(=O)c3ccc(C(=O)O)c(C(=O)O)c3)cc2)cc1 was read as Rab9 prom act -1.0%, FLuc modulator 0.5%, NPC1 prom act -1.0% and ELG1 genotox -5.0%.
For COc1ccc(Nc2cccc3ccccc23)cc1 the results were Rab9 prom act inconclusive, FLuc modulator 26.9µM*, NPC1 prom act 19.0% and ELG1 genotox 9.4%.
Screening CCOC(=O)c1c(NC(=O)c2ccccc2C(=O)O)sc2c1CCCC2 returned Rab9 prom act 5.6%, FLuc modulator -0.1%, NPC1 prom act -6.7% and ELG1 genotox 0.3%.
Screening O=C(Nc1ccncc1)c1ccc2ccccc2c1 returned Rab9 prom act 3.55µM*, Luc counter -1.2%, FLuc modulator 16.9µM*, NPC1 prom act inconclusive and ELG1 genotox 15.4%.
N#C/C(=C\c1ccc(C#N)cc1)C(=O)c1ccccc1 was read as Rab9 prom act -1.8%, FLuc modulator inconclusive, NPC1 prom act 5.3% and ELG1 genotox 6.2%.
Screening Cc1ccc(NC(=O)c2noc3c2CCCCC3)cc1C returned SMN2 splice enh 7.94µM*, Rab9 prom act 0.631µM*, Luc counter -7.1%, FLuc modulator 1.07µM*, NPC1 prom act 0.398µM* and ELG1 genotox inconclusive.
`CC(C)c1ccc(OCC(=O)Nc2ccc(S(=O)(=O)Nc3ncccn3)cc2)cc1` gave SMN2 splice enh 2.6% and FLuc modulator 9.53µM*.
For COc1ccc(O)c(C(=O)CC(=O)c2ccc(F)cc2)c1 the results were SMN2 splice enh 2.24µM*, Rab9 prom act 0.708µM*, Luc counter -1.9%, FLuc modulator 12µM*, NPC1 prom act 0.562µM* and ELG1 genotox inconclusive.
Screening O=C(NCc1ccc(F)cc1)c1cccc(S(=O)(=O)N2CCOCC2)c1 returned Rab9 prom act -0.6%, FLuc modulator -1.5%, NPC1 prom act 2.1% and ELG1 genotox 2.1%.
`Cc1cc(Br)ccc1SCC(=O)N1CCN(S(=O)(=O)c2ccccc2)CC1` gave Rab9 prom act inconclusive, FLuc modulator 13.5µM*, NPC1 prom act inconclusive and ELG1 genotox 16.4µM*.
`Cc1ccc(C)c(C(=O)Nc2nc3ccccc3[nH]2)c1` gave Rab9 prom act 27.3%, FLuc modulator -5.2%, NPC1 prom act 27.1% and ELG1 genotox -5.7%.
`N#CCCN(C(=O)COC(=O)CNS(=O)(=O)c1ccc2ccccc2c1)c1ccccc1` gave Rab9 prom act -0.5%, FLuc modulator 8.6%, NPC1 prom act -3.8% and ELG1 genotox -1.3%.
`CCC(=O)Nc1ccc(C(=O)N/N=C/c2c(C)[nH]c3ccccc23)cc1` gave SMN2 splice enh 6.0%, Rab9 prom act 0.0%, Luc counter 0.0%, FLuc modulator 21.3µM*, NPC1 prom act -0.5% and ELG1 genotox 10.6%.
`COc1ccc2nc(-c3ccco3)c(-c3ccco3)nc2c1` gave SMN2 splice enh 5.3%, Rab9 prom act inconclusive, Luc counter -7.8%, FLuc modulator 2.69µM*, NPC1 prom act 17.8% and ELG1 genotox inconclusive.
For NC(=NC1C2CC3CC(C2)CC1C3)Nc1ccc(I)cc1 (stereo not given) the results were SMN2 splice enh -20.4% and Luc counter 3.6%.
`CCCn1c(SCC(=O)N2CC(=O)Nc3ccccc32)n[nH]c1=O` gave ELG1 genotox 0.1%.

High-throughput results (PubChem BioAssay)
